Screening results (PubChem)
FMDV inh = antivirals against foot and mouth disease virus; 410,000 compounds, 1.2% hits; FMDV antiviral cell-based qHTS; Potency, µM (series often up to 57.9 µM), inactives show at the highest dose activity change, negative = inhibition, usual class: inhibitors; calls by dose curve; tested in HEK293T cells; note: read-out not given here; potency is the fitted concentration of half-maximal effect; nearly all actives have a fitted effect of over 45% in size
TbPYK inhibitor = inhibitors of Trypanosoma brucei pyruvate kinase. Q57TT1. TbPYK enzyme, Kinase-Glo Plus ATP luminescence, 45 min. Potency, µM (series often up to 76.8 µM), for the others: at the top dose activity, negative = inhibition, hits mostly inhibitors. 410,000 compounds, 0.12% hits; note: potency is the fitted concentration of half-maximal effect; nearly all actives have a fitted effect of over 50% in size
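In this concentration-response screen, enzyme-free wells defined baseline while DMSO plates tracked drift. Each reaction combined TbPYK, substrate, compound and 130 uM ADP for 45 min at room temperature. Kinase-Glo Plus luminescence gave the signal.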
Sm TGR inh = blocks Schistosoma mansoni thioredoxin glutathione reductase; Potency, µM (top dose mostly 114 µM), for inactives: at the top dose activity change, negative = inhibition, most hits filed as inhibitors; purified TGR, DTNB reduction, TNB absorbance 405 nm; 360,000 compounds, 3% hits; note: potency is the fitted concentration of half-maximal effect; nearly all actives have a fitted effect of over 60% in size
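Kinetic colorimetric format: TGR-catalysed, NADPH-driven DTNB reduction monitored via TNB absorbance. Enzyme dispensed at 20 nM; compound exposure 15 min at room temperature before reaction start.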
HCMV antiviral = blocks human cytomegalovirus replication; 410,000 compounds, 4.5% hits; HFF cells, HCMV-luciferase reporter, 72 h; active compounds read low; activity change, negative = inhibition, % at 57.5 µM; in the data active = activity change below about -60%; inconclusive = no clear call, values can overlap the other calls; inactive = above about -39%
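HFF cells seeded 16 h at 37C, treated with compounds, infected with luciferase-reporter HCMV at MOI 1 PFU/cell; luciferase read at 72 h post infection, normalized to buffer-only and Salinomycin controls.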
FBPA Giardia inh = inhibitors of Giardia lamblia fructose-1,6-bisphosphate aldolase; A8B2U2; purified Giardia FBPA; Potency, µM (series often up to 59.6 µM), without a hit: at the highest dose activity, negative = inhibition, hits mostly inhibitors; 290,000 compounds, 0.71% hits; AID 2451; note: potency is the fitted concentration of half-maximal effect; nearly all actives have a fitted effect of over 55% in size
Target sequence (A8B2U2 whole entry, looked up): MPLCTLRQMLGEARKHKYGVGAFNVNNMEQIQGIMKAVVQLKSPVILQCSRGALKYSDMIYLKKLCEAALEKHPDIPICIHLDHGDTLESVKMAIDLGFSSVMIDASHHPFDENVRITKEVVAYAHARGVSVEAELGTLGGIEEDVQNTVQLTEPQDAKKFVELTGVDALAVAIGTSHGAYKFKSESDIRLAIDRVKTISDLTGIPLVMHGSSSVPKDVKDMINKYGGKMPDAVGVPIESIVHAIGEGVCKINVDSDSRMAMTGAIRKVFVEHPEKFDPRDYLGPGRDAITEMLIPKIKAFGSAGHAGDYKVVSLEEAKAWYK
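40 nM FBPA preincubated 10 min at RT with compound (up to 57.5 uM final), then substrate plus GAPDH/TPI/NAD/arsenate coupling and diaphorase/resazurin added. Fluorescence read after 20 min at RT, 525/598 nm.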
RE007 growth inh = less growth of the S. pombe RE007 Vpr strain. S. pombe RE007 Vpr strain, BacTiter-Glo ATP luminescence, 24 h. Potency, µM (series often up to 92.2 µM), for the others: at the top dose activity change, negative = less growth, usual class: inhibitors. 360,000 compounds, 0.21% hits; active = well fitted falling curve with a large enough effect; inconclusive = small, poorly fitted or top-dose-only effect; inactive = no such curve, though single readings can be large or run the other way; note: potency is the fitted concentration of half-maximal effect; nearly all actives have a fitted effect of over 50% in size
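Fission yeast RE007 carrying one integrated HIV-1 vpr copy, seeded at OD 0.01 in PMG+AL medium with 23 nL pinned compound. Grown 24 h at 30 degrees; viability read by BacTiter-Glo luminescence after 5 min.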
* hit, by the source's call; ? = inconclusive; . = not tested or not shown; [ ] = remark or other dose. This is a sample that favours compounds with a hit; in the whole collection about 7.7% have one here. Unless noted, calls come from the whole dose curve; as a rule, active = well fitted curve in the direction sought with a large enough effect; inconclusive = small, poorly fitted or top-dose-only effect, or another doubt; inactive = no such curve, though single readings can be large; an effect the other way counts as inactive or inconclusive. % is set by controls: 0 for no effect and ±100 for the full control effect.

SMILES	FMDV inh	TbPYK inhibitor	Sm TGR inh	HCMV antiviral	FBPA Giardia inh	RE007 growth inh
COC(=O)c1cc2c(c3c4cc(OC)ccc4n(C(=O)c4ccccc4)c13)C(=O)N(Cc1ccco1)C2	.	.	.	-24	.	.
Cc1cc(-n2c(C)cc(C(=O)CCl)c2C)no1	22µM*	5%	8.9µM*	-96*	-2%	-23%
O=C(Nc1ccc(F)cc1)C1CCN(c2ncnc3c2nc2n3CCCCC2)CC1	-9%	8%	-8%	-9	.	-3%
COC(=O)[C@@H]1CCCN1Cc1ccc2c(c1)CN(Cc1cc(OC)c3c(c1)OCO3)CCO2	-9%	.	.	.	.	.
O=C(CC1S/C(=N/N=C2CCCCCC2)NC1=O)Nc1ccccc1F (stereo not given)	-17%	8%	-8%	33	9%	0%
C/C(=N/Nc1cc(-c2ccccc2)nc(-c2ccccc2)n1)c1ccc(O)cc1	5%	-7%	2%	-65*	2%	-6%
CCOC(=O)c1ccc(NC(=O)c2c(NCc3sccc3C)sc3c2CCCCC3)cc1	29%	?	50µM*	-11	.	.
Cc1nc(NC(=O)COC(=O)C(C)NC(=O)c2ccccc2)c(Cl)cc1Cl (stereo not given)	-14%	7%	-9%	-1	.	5%
O=S(=O)(c1ccc(NC(=S)Nc2ccc3c(c2)OCO3)cc1)N1CCOCC1	22%	-15%	?	?	-8%	.
COc1ccc(NC(=O)C(=O)NCC2CCCN2S(=O)(=O)c2ccc(C)cc2)cc1 (stereo not given)	-23%	0%	1%	-85*	.	21%
O=C1N(Cc2cccc(Cl)c2)C[C@@H]2C[C@@H](c3cccn3-c3cccnc3)N3CCC[C@@]123	?	-4%	0%	-86*	-2%	-12%
COc1ccc(C)cc1NC(c1nnc(-c2ccccc2)o1)c1ccc(F)cc1Cl (stereo not given)	-18%	4%	0%	-5	.	.
COc1cc(CNc2ccc(N3CCCC3)cc2)ccc1OCc1ccccc1	-27%	?	45µM*	-2	?	?
Cn1nc(C(F)(F)F)c2cc(NC(=O)OCc3ccc(C(C)(C)C)cc3)sc21	22µM*	-17%	8%	-7	-1%	0%
COc1cccc(NC(=O)CN(C)C(=O)c2cc(-c3ccc(C)o3)nc3ccccc23)c1	-20%	4%	14µM*	-9	.	-6%
CN1CCN(CCCNC(=O)c2cnn(-c3ccccc3)c2-n2cccc2)CC1	15%	-2%	-14%	-7	.	.
CCOC(=O)C1=C(Cc2ccc(F)cc2)C(=O)c2ccccc2C1=O	?	?	?	18	1.8µM*	?
N#C/C(=N\Nc1ccccc1Cl)C(=O)c1ccccc1	-5%	1%	1%	-22	-13%	0%
Cc1cc(O)c(C(c2ccccc2Cl)N2CCCCC2)c(=O)n1Cc1ccco1 (stereo not given)	-10%	0%	4.5µM*	4	.	.
Brc1ccc(-c2csc3ncnc(-n4nnc5ccccc54)c23)cc1	?	-2%	7%	-68*	2%	-11%
O=C(c1ccc(S(=O)(=O)N2CCCCCC2)cc1)N1CCN(Cc2ccccc2)CC1	?	-10%	0%	-14	.	4%
CC(/C=C/c1ccco1)=N\NC(=O)c1cccnc1	.	-4%	35µM*	-9	?	-11%
CCC(=O)N1CCc2cc(S(=O)(=O)NC(Cc3ccccc3)C(=O)Nc3ccc(C)cc3)ccc21 (stereo not given)	4%	-11%	1%	-8	.	.
O=C(Nc1ccc(F)cc1)N(Cc1cccs1)Cc1cc2cc3c(cc2[nH]c1=O)OCO3	18µM*	-13%	-10%	-61*	-3%	-11%
COC(=O)NC(c1cccc(F)c1)[C@]1(C(C)=O)CCCC1=O (stereo not given in full)	.	.	.	.	-2%[12.9 µM]	.
SMILES	FMDV inh	TbPYK inhibitor	Sm TGR inh	HCMV antiviral	FBPA Giardia inh	RE007 growth inh
COc1ccc(Oc2ccc(NC(=O)c3ccccc3C)cc2)cc1	-14%	-17%	.	-85*	-7%	4%
CCc1nc(N)c(C#N)c(-c2ccc(OC)c(OC)c2)c1C	-10%	-9%	11%	39	2%	15%
COc1ccccc1C(c1c(O)cc(C)n(Cc2ccco2)c1=O)N1CCCCC1 (stereo not given)	-15%	0%	7.1µM*	-2	.	.
O=C1C(=O)c2ccccc2C(O)=C1CC=C(Cl)Cl	?	2%	.	-95*	.	?
COc1ccc(CNC(=O)c2sc3nc4n(c(=O)c3c2C)CCCCC4)cc1	22µM*	-27%	8.9µM*	16	.	.
Cc1nc(N2CCCCC2)sc1C(=O)c1cccc([N+](=O)[O-])c1	-13%	2%	1%	-73*	-8%	6%
CCn1c(=O)c2cc(C(=O)Nc3cccc(C(F)(F)F)c3)sc2c2ccccc21	-23%	-8%	7%	-36	.	.
O=C(c1ccc2c(c1)N(Cc1ccc(F)cc1)C(=O)c1ccccc1S2(=O)=O)N1CCCC1	10%	0%	-2%	10	.	.
Cc1nn(-c2cccc(C(F)(F)F)c2)c(Cl)c1/C=N/Nc1cccc(C(=O)O)c1	-18%	-4%	-3%	152	14%	?
COc1cccc(C2(CC(=O)N3CCN(c4ccccc4O)CC3)CC(=O)N(C3CCCC3)C2=O)c1 (stereo not given)	30%	.	.	.	.	.
O=C(CCS(=O)(=O)c1ccccc1)N(Cc1cccnc1)c1nc2ccc(F)cc2s1	3%	4%	0.89µM*	53	.	.
COc1cccc(CNC(=O)C2CCCN(c3nnc(-n4c(C)ccc4C)s3)C2)c1OC (stereo not given)	-19%	4%	-18%	-30	.	.
Cc1csc(NC(=O)c2cn3ccccc3n2)n1	14µM*	?	2%	0	?	?
Cc1ccc(C)c(NC(=O)CN2C(=O)C3(SCC(=O)N3c3ccc(C)c(C)c3)c3ccccc32)c1 (stereo not given)	-11%	6%	23%	17	.	.
CCOC(=O)C1(Cc2ccccc2)CCCN(CCCn2cccn2)C1 (stereo not given)	5%	-8%	-10%	-30	0%	-15%
CCc1ccc(NCc2cccn2-c2nnc(N3CCCCCC3)s2)cc1	?	0%	9%	-27	.	.
COc1cc2ncnc(NCCc3ccccc3)c2cc1OC	20µM*	-12%	.	?	-3%	-10%
O=C(C1CCN(S(=O)(=O)c2cccnc2)CC1)N1CCN(c2ccccc2Cl)CC1	?	4%	-12%	-2	5%	-3%
O=c1ccn([C@@H]2O[C@H](COS(=O)(=O)O)[C@@H](O)[C@H]2O)c(=O)[nH]1	0%	6%	.	-62*	.	10%
O=C1/C(=C\c2cccs2)N=C(c2cccs2)N1Nc1ccccc1	.	7%	-1%	-78*	13%	1%
